Experimental findings from PubChem BioAssay AID1159580 (chemical genetic matrix, 2015) are described below.

This experiment can be described thus: chemical genetic growth profiling, strain panel (AID 1159580).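 Further: tested at 20 µM; growth read once vehicle control cultures reached saturation at 30 °C; 1 = growth at the plate median or of vehicle wells.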 The settings on record: S. cerevisiae deletion strains, growth OD.
[1] abbreviates: locus YGR078C, strain PAC10, stronger effect = lower value.
Where [2] appears, read: locus YHR030C, strain SLT2, stronger effect = lower value.
The mark [3] stands for this setting: locus YMR263W, strain SAP30, stronger effect = lower value.
Setting [4] is: locus YNL153C, strain GIM3, stronger effect = lower value.

The campaign covered roughly 5,500 compounds. About 2,000 (36%) were called active. About 18% were inconclusive and are not listed. The list shows a part of the results. A number with no mark means an inactive call. No stated cut-off is given here; in the data, active means normalized growth mostly below about 0.91 (no sharp cut-off); inconclusive means no clear call, values can overlap the other calls; inactive means mostly above about 0.92.

For the molecule `CC(=O)c1ccc(S(=O)(=O)NC(=O)NC2CCCCC2)cc1`, the normalized growth is 1.06 (locus YAL040C, strain CLN3, stronger effect = lower value); 0.998 (locus YER002W, strain NOP16, stronger effect = lower value); 0.99 under setting [1]; 0.959 under setting [2]; 0.963 (locus YHR079C, strain IRE1, stronger effect = lower value); 1.02 (locus YJL095W, strain BCK1, stronger effect = lower value). Besides, the normalized growth (locus YJR066W, strain TOR1, stronger effect = lower value) was 0.918; the normalized growth (locus YLR113W, strain HOG1, stronger effect = lower value) was 0.995; the normalized growth under setting [3] was 0.987; the normalized growth under setting [4] was 0.95; the normalized growth (locus YNL175C, strain NOP13, stronger effect = lower value) is 0.983; the normalized growth (locus YNL183C, strain NPR1, stronger effect = lower value) is 0.937. In addition, the normalized growth reads like this: (locus YNL197C, strain WHI3, stronger effect = lower value) 0.986; (locus YNL224C, strain SQS1, stronger effect = lower value) 1.01; (locus YOR083W, strain WHI5 (second series), stronger effect = lower value) 1; (locus YOR231W, strain MKK1, stronger effect = lower value) 0.967; (locus YPL256C, strain CLN2, stronger effect = lower value) 0.965.
For `CCOC(=O)/C(C#N)=C/N=C(N/N=C\c1c(Cl)cccc1Cl)SC`, the normalized growth is 0.98 (locus YAL013W, strain DEP1, stronger effect = lower value); 1.02 (locus YBR229C, strain ROT2, stronger effect = lower value); 1.06 (locus YCL061C, strain MRC1, stronger effect = lower value); 1.04 (locus YDL101C, strain DUN1, stronger effect = lower value); 1.03 (locus YDR150W, strain NUM1, stronger effect = lower value); 0.8 (active) (locus YEL061C, strain CIN8, stronger effect = lower value). For the same molecule, the normalized growth was 0.996 under setting [1]; 0.687 (active) under setting [2]; 1.01 (locus YHR087W, strain rtc3, stronger effect = lower value); 0.998 (locus YJL187C, strain SWE1, stronger effect = lower value); 1.04 (locus YJR043C, strain POL32, stronger effect = lower value); 1.02 (locus YJR075W, strain HOC1, stronger effect = lower value). In addition, the normalized growth (locus YKL190W, strain CNB1, stronger effect = lower value) is 0.926 (active); the normalized growth (locus YLR039C, strain RIC1, stronger effect = lower value) is 0.771 (active); the normalized growth (locus YLR058C, strain SHM2 (second series), stronger effect = lower value) was 0.989; the normalized growth (locus YLR085C, strain ARP6, stronger effect = lower value) is 0.845; the normalized growth (locus YLR262C, strain YPT6, stronger effect = lower value) is 0.796 (active); the normalized growth (locus YML094W, strain GIM5, stronger effect = lower value) is 0.901. The normalized growth (locus YMR219W, strain ESC1, stronger effect = lower value) is 1.01; the normalized growth under setting [3] was 1.01; the normalized growth (locus YMR307W, strain GAS1, stronger effect = lower value) was 0.799; the normalized growth under setting [4] was 1.03; the normalized growth (locus YNL298W, strain CLA4 (second series), stronger effect = lower value) is 0.795 (active); the normalized growth (locus YNL322C, strain KRE1, stronger effect = lower value) was 0.968. Also, the normalized growth (locus YNR030W, strain Alg12, stronger effect = lower value) is 0.863 (active); the normalized growth (locus YPL055C, strain LGE1, stronger effect = lower value) is 0.956; the normalized growth (locus YPL241C, strain CIN2, stronger effect = lower value) is 0.764 (active); the normalized growth (locus YPR135W, strain CTF4, stronger effect = lower value) is 0.795.
